aSyn 5UTR act: Activators working through SNCA 5'UTR binding (MLPCN); AID 1814; hit rate 7.1% among 300,000; activity score, % (tested at 7.5 µM), hits read low; alpha-synuclein 5'UTR reporter, activators screen; in the data active means activity score below about -60%
An asterisk follows results filed as active. A selection follows.

Results for Cc1cc2nc(-c3ccc(SCc4ccccc4C#N)nc3)[nH]c2cc1C ?
aSyn 5UTR act: -78*

What do the screens show for `COc1ccc(CNC(=O)c2noc3c2CCCCC3)cc1`?
aSyn 5UTR act: -62*

Results for Cc1cc(C)c(C(=O)/C=C/c2ccc(C(C)C)cc2)c(=O)[nH]1 ?
aSyn 5UTR act: -91*

How did CCOC(=O)Cn1ncc(-c2ccccc2)c1N do in these assays?
aSyn 5UTR act: -129*

Results for O=C(O)c1ccc(N/N=C/C2=Cc3ccccc3OC2)cc1 ?
aSyn 5UTR act: -136*

How did CC(C)(C)C(=O)O/N=C(\N)c1ccc(-c2csnn2)cc1 do in these assays?
aSyn 5UTR act: -131*

What do the screens show for `O=C(Nc1ccc(N2CCOCC2)cc1)c1ccc([N+](=O)[O-])o1`?
aSyn 5UTR act: -103*

How did CCOc1ccc(OCc2cccc(C(=O)N/N=C/c3cccnc3)c2)cc1 do in these assays?
aSyn 5UTR act: 87

Results for O=C(Nc1ccc(Cl)cc1)NC1CCCCC1 ?
aSyn 5UTR act: -175*

What do the screens show for `Cc1ccc(NC(=O)/C=C/c2ccc(Cl)cc2)nc1`?
aSyn 5UTR act: -158*

How did O=C(NC(=S)Nc1ccc(Br)cc1)C1CCCCC1 do in these assays?
aSyn 5UTR act: -68*

How did Cc1ccc(-c2ccc(/C=C3\SC(N4CCOCC4)=NC3=O)o2)cc1 do in these assays?
aSyn 5UTR act: -72*

How did O=C(Nc1ccc2c(c1)OCO2)N1CCN(c2ccccc2)CC1 do in these assays?
aSyn 5UTR act: -195*

Results for Cc1csc(SCC(=O)Nc2nc(-c3ccccc3)cs2)n1 ?
aSyn 5UTR act: -80*

How did Cc1ccc(-c2cnn(-c3ccccc3)c2N)cc1 do in these assays?
aSyn 5UTR act: -69*

How did Cc1ccnc(N=Cc2nc(-c3ccccc3Br)oc2O)c1 do in these assays?
aSyn 5UTR act: -102*

How did Cc1[nH]n(-c2ccc(Cl)cc2)c(=O)c1N=Nc1cccnc1 do in these assays?
aSyn 5UTR act: -93*

What do the screens show for `COc1cc(OC)cc(C(=O)NCC(=O)OCc2nc3ccccc3s2)c1`?
aSyn 5UTR act: -184*

What do the screens show for `CCOc1ccc2nc(SCC3CC3(Cl)Cl)[nH]c2c1` (stereo unspecified)?
aSyn 5UTR act: -153*

Results for C=CCc1ccc(OCCn2nnc3ccccc32)c(OC)c1 ?
aSyn 5UTR act: -248*

What do the screens show for `O=C(Nc1nccs1)c1ccc(Br)cc1`?
aSyn 5UTR act: -161*

How did O=c1c2c3c(sc2nc(NCCO)n1Cc1ccco1)CCCCC3 do in these assays?
aSyn 5UTR act: -118*

Results for COc1ccc(-c2csc(-n3ncc(C(=O)O)c3C(F)(F)F)n2)cc1 ?
aSyn 5UTR act: -76*

Results for COc1ccc(-c2nc(-c3ccc(C(=O)O)cc3)no2)cc1 ?
aSyn 5UTR act: -90*

What do the screens show for `Cc1cccc(/C(N)=N/OC(=O)c2cccnc2)c1`?
aSyn 5UTR act: -73*

What do the screens show for `O=C(Nc1ccccc1)c1csc(-c2ccccc2)n1`?
aSyn 5UTR act: -170*

Results for CC(=O)Nc1ccc(/C=C/c2ccc3cccc([N+](=O)[O-])c3n2)cc1 ?
aSyn 5UTR act: -112*

How did COc1ccccc1C(=O)Nc1nc2ccccc2s1 do in these assays?
aSyn 5UTR act: 109

Results for COc1ccc(-c2noc(-c3ccccc3Cl)n2)cc1OC ?
aSyn 5UTR act: -180*

What do the screens show for `CCOC(=O)N1CC=C2C(C#N)=C(N)C(C#N)(C#N)[C@H](c3ccc(OCC)c(OCC)c3)[C@H]2C1`?
aSyn 5UTR act: -78*

What do the screens show for `O=C(Nc1cc(Br)ccc1O)c1cc(-c2cccs2)on1`?
aSyn 5UTR act: -147*

Results for O=C(Nc1ccn(-c2ccccc2)n1)c1ccccc1Br ?
aSyn 5UTR act: -161*

What do the screens show for `O=C(Cn1nnc(-c2ccccc2F)n1)N1CCCCC1`?
aSyn 5UTR act: -120*

How did COc1ccc(CNC(=O)Nc2ccccc2)cc1 do in these assays?
aSyn 5UTR act: -114*

Results for Clc1ccccc1OCc1nnc(-c2ccccc2Br)o1 ?
aSyn 5UTR act: -173*

How did Nc1ccc(Oc2cc(N)cc(Oc3ccccc3)c2)cc1 do in these assays?
aSyn 5UTR act: -173*

What do the screens show for `Cc1ccc(C(=O)Nc2nc(C)c(C)s2)o1`?
aSyn 5UTR act: -114*

What do the screens show for `CC(C)(C)n1nc2c(c1NC(=O)c1cc([N+](=O)[O-])ccc1Cl)CS(=O)(=O)C2`?
aSyn 5UTR act: -95*

How did CC(=O)c1cccc(NC(=S)NC(=O)c2ccc(C)cc2Cl)c1 do in these assays?
aSyn 5UTR act: -70*

Results for CCN(CC)CCN1C(=O)c2oc3ccccc3c(=O)c2C1c1ccc(F)cc1 (stereo unspecified) ?
aSyn 5UTR act: -70*

How did CSc1ccc(CN(C)C(=O)c2cc3ccccc3o2)cc1 do in these assays?
aSyn 5UTR act: -67*

Results for O=C(CSc1nnc(-c2ccco2)o1)N1CCCCC1 ?
aSyn 5UTR act: -95*

What do the screens show for `Nc1ncnc(N)c1N=Nc1ccccc1`?
aSyn 5UTR act: 112

What do the screens show for `c1csc(CSc2nc3ccccc3s2)c1`?
aSyn 5UTR act: -280*

How did CC1=NN(c2ccccc2)C(=O)/C1=C/c1cc2cc(C)ccc2nc1N1CCCCC1 do in these assays?
aSyn 5UTR act: -107*

Screening data: PubChem, Broad Institute
